This passage reports residual activity results from ChEMBL document CHEMBL2218924, “A broad activity screen in support of a chemogenomic map for kinase signalling research and drug discovery” (Biochem J, 2013).

In assay [1] the target is T1, Serine/threonine-protein kinase TBK1 (Homo sapiens) (UniProt Q9UHD2).
T1 sequence (whole entry): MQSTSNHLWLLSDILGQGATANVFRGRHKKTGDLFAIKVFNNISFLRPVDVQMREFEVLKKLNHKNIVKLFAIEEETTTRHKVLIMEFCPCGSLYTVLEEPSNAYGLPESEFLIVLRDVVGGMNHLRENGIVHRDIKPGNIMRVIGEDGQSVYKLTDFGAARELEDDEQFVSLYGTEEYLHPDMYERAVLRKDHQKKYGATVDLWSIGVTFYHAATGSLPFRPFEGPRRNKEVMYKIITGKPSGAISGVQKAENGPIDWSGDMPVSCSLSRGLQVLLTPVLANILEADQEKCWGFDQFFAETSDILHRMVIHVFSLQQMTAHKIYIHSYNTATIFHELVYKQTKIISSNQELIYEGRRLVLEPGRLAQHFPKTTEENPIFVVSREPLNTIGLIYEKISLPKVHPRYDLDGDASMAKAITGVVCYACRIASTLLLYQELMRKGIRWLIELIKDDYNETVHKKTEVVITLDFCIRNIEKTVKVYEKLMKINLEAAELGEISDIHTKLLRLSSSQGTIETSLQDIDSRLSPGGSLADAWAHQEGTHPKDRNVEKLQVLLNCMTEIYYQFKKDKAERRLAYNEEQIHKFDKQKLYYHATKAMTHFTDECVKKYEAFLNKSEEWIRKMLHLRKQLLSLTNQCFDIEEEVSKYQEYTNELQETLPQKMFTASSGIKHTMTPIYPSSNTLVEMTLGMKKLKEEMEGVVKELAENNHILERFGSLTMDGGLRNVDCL
The conditions noted are these: at 10 µM.

Assay [2] addresses T2, TGF-beta receptor type-1 (Homo sapiens) (UniProt P36897).
T2 sequence (whole entry): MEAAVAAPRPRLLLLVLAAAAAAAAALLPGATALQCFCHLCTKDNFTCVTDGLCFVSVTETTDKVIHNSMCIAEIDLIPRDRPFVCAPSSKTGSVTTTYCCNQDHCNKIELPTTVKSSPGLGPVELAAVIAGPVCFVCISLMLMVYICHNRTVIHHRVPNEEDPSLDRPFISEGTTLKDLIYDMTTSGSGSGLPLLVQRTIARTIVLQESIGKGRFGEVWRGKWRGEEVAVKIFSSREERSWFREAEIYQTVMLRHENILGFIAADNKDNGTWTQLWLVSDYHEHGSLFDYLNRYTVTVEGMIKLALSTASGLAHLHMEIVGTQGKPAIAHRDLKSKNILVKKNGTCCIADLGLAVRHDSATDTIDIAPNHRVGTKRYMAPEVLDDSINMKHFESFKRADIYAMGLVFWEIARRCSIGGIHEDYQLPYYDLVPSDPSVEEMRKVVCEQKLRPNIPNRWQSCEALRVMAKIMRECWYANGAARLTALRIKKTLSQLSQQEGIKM
The conditions noted are these: at 1 µM.

The target of assay [3] is T2, TGF-beta receptor type-1 (Homo sapiens). As to conditions: at 10 µM.
In assay [4] the target is Insulin-like growth factor 1 receptor (Homo sapiens) (UniProt P08069). As to conditions: at 1 µM.
Insulin-like growth factor 1 receptor (Homo sapiens), sequence (P08069 31-736 limits assumed): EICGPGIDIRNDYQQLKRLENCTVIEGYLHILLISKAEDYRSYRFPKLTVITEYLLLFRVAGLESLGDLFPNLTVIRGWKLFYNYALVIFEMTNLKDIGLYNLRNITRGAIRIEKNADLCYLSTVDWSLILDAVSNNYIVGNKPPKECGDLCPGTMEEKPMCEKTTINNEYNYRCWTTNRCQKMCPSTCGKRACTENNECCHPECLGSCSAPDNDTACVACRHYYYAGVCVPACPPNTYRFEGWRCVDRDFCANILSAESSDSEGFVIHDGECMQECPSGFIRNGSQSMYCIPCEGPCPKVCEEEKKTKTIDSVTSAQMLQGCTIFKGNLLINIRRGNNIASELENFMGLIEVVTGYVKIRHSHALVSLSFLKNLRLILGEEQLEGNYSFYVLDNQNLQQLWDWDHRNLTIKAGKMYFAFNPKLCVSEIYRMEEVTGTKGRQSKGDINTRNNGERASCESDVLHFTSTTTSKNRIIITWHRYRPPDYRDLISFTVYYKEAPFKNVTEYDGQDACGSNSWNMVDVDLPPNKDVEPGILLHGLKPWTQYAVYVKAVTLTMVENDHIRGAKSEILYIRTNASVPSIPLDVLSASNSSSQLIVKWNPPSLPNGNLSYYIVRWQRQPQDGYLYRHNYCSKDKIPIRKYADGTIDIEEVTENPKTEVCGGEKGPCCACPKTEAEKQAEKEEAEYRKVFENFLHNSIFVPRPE
Insulin-like growth factor 1 receptor (Homo sapiens), sequence (P08069 741-1367 limits assumed): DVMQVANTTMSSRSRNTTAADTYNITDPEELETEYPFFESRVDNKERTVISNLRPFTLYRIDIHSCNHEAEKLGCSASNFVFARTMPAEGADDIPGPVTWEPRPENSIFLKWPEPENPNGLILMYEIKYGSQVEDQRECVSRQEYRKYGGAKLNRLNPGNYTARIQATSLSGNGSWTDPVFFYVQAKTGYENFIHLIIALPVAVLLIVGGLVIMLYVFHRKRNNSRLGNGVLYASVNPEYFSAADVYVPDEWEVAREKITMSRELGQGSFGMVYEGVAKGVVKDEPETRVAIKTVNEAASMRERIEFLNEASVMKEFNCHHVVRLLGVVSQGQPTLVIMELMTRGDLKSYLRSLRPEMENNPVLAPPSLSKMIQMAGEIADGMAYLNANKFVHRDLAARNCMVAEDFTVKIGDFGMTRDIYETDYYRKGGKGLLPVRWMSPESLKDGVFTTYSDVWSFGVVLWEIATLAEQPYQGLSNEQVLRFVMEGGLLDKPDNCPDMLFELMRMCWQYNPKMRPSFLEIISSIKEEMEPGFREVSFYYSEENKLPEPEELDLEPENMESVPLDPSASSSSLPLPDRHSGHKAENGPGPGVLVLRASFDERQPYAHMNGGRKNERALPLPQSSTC
Assay [5] shares this target. The conditions noted are these: at 10 µM.
In assay [6] the target is T3, Inhibitor of nuclear factor kappa-B kinase subunit alpha (Homo sapiens) (UniProt O15111).
T3 sequence (whole entry): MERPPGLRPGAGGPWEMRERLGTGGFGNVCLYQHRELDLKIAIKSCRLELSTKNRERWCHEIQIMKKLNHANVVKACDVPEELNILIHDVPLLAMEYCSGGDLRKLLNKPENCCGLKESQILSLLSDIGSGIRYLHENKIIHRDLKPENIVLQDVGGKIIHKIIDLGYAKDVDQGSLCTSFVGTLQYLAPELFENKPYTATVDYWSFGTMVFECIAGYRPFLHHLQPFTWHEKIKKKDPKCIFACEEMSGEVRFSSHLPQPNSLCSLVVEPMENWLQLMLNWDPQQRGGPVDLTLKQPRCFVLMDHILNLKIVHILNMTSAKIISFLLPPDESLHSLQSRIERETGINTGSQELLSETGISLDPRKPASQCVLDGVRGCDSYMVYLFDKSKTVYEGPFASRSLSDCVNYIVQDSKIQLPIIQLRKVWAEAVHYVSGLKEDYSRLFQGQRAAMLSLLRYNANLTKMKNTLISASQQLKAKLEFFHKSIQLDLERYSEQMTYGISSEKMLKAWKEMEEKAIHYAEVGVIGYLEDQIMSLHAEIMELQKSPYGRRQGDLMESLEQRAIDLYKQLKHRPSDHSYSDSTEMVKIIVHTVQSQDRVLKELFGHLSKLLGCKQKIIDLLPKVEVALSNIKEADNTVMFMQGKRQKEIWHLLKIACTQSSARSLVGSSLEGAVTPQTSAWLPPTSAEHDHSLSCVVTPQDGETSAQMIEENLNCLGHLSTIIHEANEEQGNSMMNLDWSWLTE
As to conditions: at 1 µM.

Assay [7] deals with T3, Inhibitor of nuclear factor kappa-B kinase subunit alpha (Homo sapiens). As to conditions: at 10 µM.
The target in assay [8] is T4, Inhibitor of nuclear factor kappa-B kinase subunit beta (Homo sapiens) (UniProt O14920).
T4 sequence (whole entry): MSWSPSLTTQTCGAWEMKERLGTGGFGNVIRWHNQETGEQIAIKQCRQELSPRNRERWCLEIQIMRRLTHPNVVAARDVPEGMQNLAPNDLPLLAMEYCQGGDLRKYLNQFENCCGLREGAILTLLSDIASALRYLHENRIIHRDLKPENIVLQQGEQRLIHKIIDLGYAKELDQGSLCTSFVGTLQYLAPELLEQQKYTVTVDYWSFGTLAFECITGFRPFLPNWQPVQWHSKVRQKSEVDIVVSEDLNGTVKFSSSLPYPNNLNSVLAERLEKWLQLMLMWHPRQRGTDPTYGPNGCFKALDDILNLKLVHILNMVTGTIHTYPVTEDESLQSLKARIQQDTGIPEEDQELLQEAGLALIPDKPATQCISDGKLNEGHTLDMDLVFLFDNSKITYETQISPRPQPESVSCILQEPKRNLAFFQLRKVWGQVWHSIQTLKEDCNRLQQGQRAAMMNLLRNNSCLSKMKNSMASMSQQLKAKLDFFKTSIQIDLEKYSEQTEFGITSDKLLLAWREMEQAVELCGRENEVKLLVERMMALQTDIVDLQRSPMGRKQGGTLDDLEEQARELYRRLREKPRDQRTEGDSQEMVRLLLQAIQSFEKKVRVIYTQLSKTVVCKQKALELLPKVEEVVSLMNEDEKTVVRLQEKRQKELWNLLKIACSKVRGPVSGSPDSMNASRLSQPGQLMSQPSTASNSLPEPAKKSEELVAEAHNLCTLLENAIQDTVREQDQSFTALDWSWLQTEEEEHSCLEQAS
As to conditions: at 1 µM.

Assay [9] deals with T4, Inhibitor of nuclear factor kappa-B kinase subunit beta (Homo sapiens). As to conditions: at 10 µM.
Assay [10] deals with Insulin receptor (Homo sapiens) (UniProt P06213). The conditions noted are these: at 1 µM.
Insulin receptor (Homo sapiens), sequence (P06213 28-758 limits assumed): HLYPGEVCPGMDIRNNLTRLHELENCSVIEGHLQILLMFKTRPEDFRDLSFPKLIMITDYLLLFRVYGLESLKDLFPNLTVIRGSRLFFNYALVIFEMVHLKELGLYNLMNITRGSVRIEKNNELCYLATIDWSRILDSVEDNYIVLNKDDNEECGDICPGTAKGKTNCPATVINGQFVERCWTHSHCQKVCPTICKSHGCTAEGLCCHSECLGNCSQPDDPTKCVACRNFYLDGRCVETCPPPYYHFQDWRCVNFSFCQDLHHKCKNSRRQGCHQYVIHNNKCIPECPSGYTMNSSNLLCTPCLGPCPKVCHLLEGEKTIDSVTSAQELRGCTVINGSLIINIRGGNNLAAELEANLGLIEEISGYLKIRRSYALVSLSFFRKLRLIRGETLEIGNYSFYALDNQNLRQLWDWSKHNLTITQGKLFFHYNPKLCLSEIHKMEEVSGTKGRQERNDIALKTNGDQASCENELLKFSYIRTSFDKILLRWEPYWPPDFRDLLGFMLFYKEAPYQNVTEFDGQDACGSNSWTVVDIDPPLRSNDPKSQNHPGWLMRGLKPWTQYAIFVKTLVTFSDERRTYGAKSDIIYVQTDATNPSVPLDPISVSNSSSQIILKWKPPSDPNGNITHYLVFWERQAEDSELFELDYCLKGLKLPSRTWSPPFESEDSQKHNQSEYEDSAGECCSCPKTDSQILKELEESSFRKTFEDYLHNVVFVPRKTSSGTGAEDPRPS
Insulin receptor (Homo sapiens), sequence (P06213 763-1382 limits assumed): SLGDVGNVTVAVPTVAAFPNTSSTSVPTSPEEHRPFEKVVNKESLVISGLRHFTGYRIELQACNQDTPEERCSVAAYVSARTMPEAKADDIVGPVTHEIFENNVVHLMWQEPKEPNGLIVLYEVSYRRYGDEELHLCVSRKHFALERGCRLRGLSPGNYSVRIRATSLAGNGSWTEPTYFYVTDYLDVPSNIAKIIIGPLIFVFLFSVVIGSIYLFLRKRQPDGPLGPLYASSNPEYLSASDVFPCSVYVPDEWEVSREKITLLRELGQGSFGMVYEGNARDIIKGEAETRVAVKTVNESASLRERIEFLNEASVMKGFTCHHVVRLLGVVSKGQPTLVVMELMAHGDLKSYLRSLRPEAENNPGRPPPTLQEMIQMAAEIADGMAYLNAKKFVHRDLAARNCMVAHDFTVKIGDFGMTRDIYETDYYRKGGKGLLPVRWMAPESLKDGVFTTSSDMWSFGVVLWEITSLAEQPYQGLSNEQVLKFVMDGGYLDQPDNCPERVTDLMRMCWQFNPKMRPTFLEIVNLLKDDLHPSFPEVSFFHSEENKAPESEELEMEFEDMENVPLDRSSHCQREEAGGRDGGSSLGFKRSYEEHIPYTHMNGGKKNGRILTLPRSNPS

One may read the residual activity as the signal under treatment as a percentage of the control signal. As for `Cc1ccc(NC2=CC(=O)c3sc(C)nc3C2=O)cc1`, the residual activity in assay [1] came out at 74%; in assay [2], 90%; in assay [3], 83%; in assay [4] it was 95%; in [5] it was 92%; in [6] it was 107%. The residual activity was found to be 103% in assay [7], 106% in assay [8], 98% in [9] and 95% in [10].
